High-throughput results (PubChem BioAssay)
Sampled rows, rich in hits. Any-hit rate of the full collection: about 22%.
CYP2C19 inh: inhibitors of human CYP2C19. inhibition, % at 5 µM. P33261. CYP2C19 Supersomes, luciferin-H EGE luminescence, 30 min. AID 778. 96,000 compounds, 21% hits;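 active = CYP2C19 inhibition above a set limit at 5 µM in the primary screen, cut at about 50% in these data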;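 note: plate controls were negative control wells for no effect and 2.5 mM tranylcypromine positive control for full effect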
CYP2C9 inh: blocks human cytochrome P450 2C9; inhibition, % at 5 µM; AID 777; 96,000 compounds, 20% hits; CYP2C9 Supersomes, luciferin-H conversion, luminescence; P11712;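 active = blocking of liver enzyme CYP2C9 beyond about 50% at 5 µM, limit read from the data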
Target sequence (P11712 whole entry, looked up): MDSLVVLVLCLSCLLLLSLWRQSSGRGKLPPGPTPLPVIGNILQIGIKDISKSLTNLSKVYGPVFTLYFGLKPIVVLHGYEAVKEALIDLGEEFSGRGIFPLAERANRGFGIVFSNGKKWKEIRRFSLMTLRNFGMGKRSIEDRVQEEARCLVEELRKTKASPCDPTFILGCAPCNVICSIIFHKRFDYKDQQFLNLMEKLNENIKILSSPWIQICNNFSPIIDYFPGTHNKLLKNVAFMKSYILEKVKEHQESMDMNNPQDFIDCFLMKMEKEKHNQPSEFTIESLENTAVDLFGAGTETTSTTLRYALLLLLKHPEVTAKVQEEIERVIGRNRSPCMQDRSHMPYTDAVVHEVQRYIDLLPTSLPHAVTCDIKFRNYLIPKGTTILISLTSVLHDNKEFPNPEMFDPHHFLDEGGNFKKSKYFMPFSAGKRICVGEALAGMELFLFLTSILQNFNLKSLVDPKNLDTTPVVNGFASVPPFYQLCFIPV
CYP2C19 activ: increases human CYP2C19 enzyme activity. P33261. recombinant CYP2C19, luciferin-H EGE luminescence; hits give high values; 0 = fully inhibited enzyme, 1 = untreated enzyme. activation factor at 5 µM. 96,000 tested, under 10 active;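 active = activation factor of at least 2 at 5 µM in the primary screen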;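 note: 0 = wells with 2.5 mM tranylcypromine and 1 = vehicle-only wells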
CYP2C9 act: CYP2C9 (human) activation; P11712; recombinant CYP2C9, luciferin-H conversion, luminescence; hits give high values; factor 1 = untreated enzyme, 0 = blocked; activation factor at 5 µM; 96,000 compounds, 1.4% hits; AID 1024;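 active = activation factor of 2 or more for CYP2C9 at a 5 µM dose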;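 note: 0 = sulfaphenazole-blocked wells and 1 = vehicle-only wells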
Measles CPE: protection of cells from measles virus; 140,000 compounds, 1.5% hits; protection (pct of control), % at 4 µM; AID 841; Measles virus-infected cells, CPE protection, absorbance; in the data active = protection mostly above about 24%, no sharp cut-off; inactive = mostly below about 26%
Active calls of the source: *; . = no result shown.

SMILES | CYP2C19 inh | CYP2C9 inh | CYP2C19 activ | CYP2C9 act | Measles CPE
CN(Cc1ccccc1)c1ncnc2ccc(Br)cc12 | 97* | 84* | 0 | 0.2 | 10
CCOC(=O)C(C)n1nc(C)c2sc3ccccc3c2c1=O (centres undefined) | . | . | . | . | 30
NC[C@@]12CCCC1C1CCC2C1 (some centres undefined) | -12 | -14 | 1.1 | 1.1 | 20
CCOC(=O)CS(=O)(=O)c1ccccc1 | -8 | -14 | 1.1 | 1.1 | 7
O=C(c1cccs1)N1CCC(Cc2ccccc2)CC1 | . | . | . | . | 8
CCn1nccc1C(=O)Nc1ccc(Cl)cc1Cl | 63* | 34 | 0.4 | 0.7 | 17
CCOc1ncccc1C(=O)NCC1COc2ccccc2O1 (centres undefined) | 88* | 88* | 0.1 | 0.1 | 17
CCc1cccc(CC)c1NC(=O)CCCSc1nc2ccccc2s1 | . | . | . | . | 3
CCOc1cc(C2C(C(=O)OC)=C(C)N=C3SC(C)C(=O)N32)ccc1OC(C)=O (centres undefined) | 64* | 59* | 0.4 | 0.4 | 1
Cc1c(Cl)cccc1NC(=O)CSc1nnc(CCNC(=O)OC(C)(C)C)o1 | 78* | 68* | 0.2 | 0.3 | 16
CCOc1ccc(S(=O)(=O)N2CCN(c3ccc(C)cc3C)CC2)cc1 | 54* | 80* | 0.5 | 0.2 | 11
CCC(Oc1ccccc1)C(=O)Nc1ccccn1 (centres undefined) | 75* | 44 | 0.3 | 0.6 | 3
CNC(=O)c1[nH]cnc1C(=O)Nc1ccc(C)cc1 | . | . | . | . | 15
N#Cc1c(C(F)(F)F)cc(-c2ccco2)nc1SCc1ccncc1 | 87* | 92* | 0.1 | 0.1 | 7
Cc1ccc([N+](=O)[O-])cc1N/C=C1\CCc2ccccc2C1=O | -9 | 0 | 1.1 | 1 | 4
Cc1nn(-c2ccccc2)c(C)c1/C=N/NC(=O)c1cc(C2CC2)[nH]n1 | 60* | 58* | 0.4 | 0.4 | 3
CCCc1cc(C(=O)Nc2ccc(F)cc2F)no1 | -11 | -7 | 1.1 | 1.1 | 5
CCSCCOC(=O)C1=C(C)N(C)C(=O)NC1c1cc(OC)ccc1OC (centres undefined) | 93* | 79* | 0.1 | 0.2 | 7
CCCn1c(=O)c2ccccc2n2c(SCCOc3ccc(OC)cc3)nnc12 | 39 | 43 | 0.6 | 0.6 | 14
CCC1CCC2(CC1)NC(=O)N(CC(=O)c1c(C)[nH]c3ccccc13)C2=O (centres undefined) | . | . | . | . | 2
COc1ccccc1S(=O)Cc1ccc(C(=O)NCc2ccccc2Cl)o1 (centres undefined) | 36 | 26 | 0.6 | 0.7 | 7
Cc1cccn2cc(-c3ccc(F)cc3)nc12 | 67* | 38 | 0.3 | 0.6 | 1
Cc1onc(-c2ccccc2Cl)c1C(=O)Nc1ccc(N2CCOCC2)cc1 | 20 | 0 | 0.8 | 1 | 3
Cc1ccc2[nH]c3nc(SCCN4CCOCC4)nnc3c2c1 | 6 | 10 | 0.9 | 0.9 | 4
COc1ccc(C(=O)Nc2cccc(C)c2)cc1 | 71* | 9 | 0.3 | 0.9 | 10
SMILES | CYP2C19 inh | CYP2C9 inh | CYP2C19 activ | CYP2C9 act | Measles CPE
Cc1cc(/C=C(\C#N)C(=O)NCc2cccs2)c(C)n1-c1ccccc1F | 0 | 2 | 1 | 1 | 9
O=C(Nc1ccc2oc(-c3ccc(Cl)c(Cl)c3)nc2c1)c1ncn[nH]1 | 5 | -6 | 0.9 | 1.1 | 6
CCOC(=O)C1CCN(C(=O)CSCCSCC(=O)N2CCC(C(=O)OCC)CC2)CC1 | 73* | 7 | 0.3 | 0.9 | 13
CCc1ccc(NC(=O)c2cnn(-c3ccccc3)c2C)cc1 | . | . | . | . | 11
Clc1ccc(OCCCn2cncn2)cc1Cl | 99* | 92* | 0 | 0.1 | 47
COc1ccc2c(c1)OC1(C)CC2C(C(=O)c2ccccc2OC)C(=O)N1 (centres undefined) | . | . | . | . | 31*
Cn1c(SCC(=O)N2CCc3ccccc32)nnc1C1CC1 | 76* | 8 | 0.2 | 0.9 | 10
CCOc1cccc(C(=O)N(Cc2ccc(F)cc2)C2CCS(=O)(=O)C2)c1 (centres undefined) | 51* | 30 | 0.5 | 0.7 | 3
COc1cccc(OCC(=O)Nc2cc(Cl)ccc2Oc2ccccc2)c1 | . | . | . | . | 3
CCOC(=O)Nc1ccc2c(c1)N(C(=O)N(CC)CC)c1ccccc1CC2 | . | . | . | . | 3
Cc1[nH]ccc(=O)c1OCc1c(Cl)cccc1Cl | 12 | 18 | 0.9 | 0.8 | 17
CCOC(=O)c1cc2sc(C)cc2n1CC(=O)NCc1ccc(F)cc1 | 72* | 14 | 0.3 | 0.9 | 19
CC(C)(C)C1CC=C2C(C#N)=C(N)C(C#N)(C#N)C(c3cccs3)C2C1 (centres undefined) | 57* | 90* | 0.4 | 0.1 | .
Cn1c(SC/C=C/c2ccccc2)nnc1-c1cccs1 | . | . | . | . | 10
O=C(c1c(F)cccc1F)N1CCN(c2cccc(C(F)(F)F)c2)CC1 | 94* | 80* | 0.1 | 0.2 | 14
COC(=O)Cc1cn(-c2ncc(C(F)(F)F)cc2Cl)c2ccccc12 | 74* | 71* | 0.3 | 0.3 | 11
O=C(Cn1cnc2cc([N+](=O)[O-])ccc2c1=O)NC(c1ccccc1)c1ccccc1 | . | . | . | . | 7
COC(=O)c1c(C(=O)OC)c(C)n(Cc2cccnc2)c1C | 28 | 51* | 0.7 | 0.5 | 4
COc1ccc(-c2cc(C(F)(F)F)nc(SCC(=O)Nc3cc(C)on3)n2)cc1OC | -4 | 50 | 1 | 0.5 | 3
C/C(=C\c1ccccc1)CN1CCN(c2cccc(Cl)c2)CC1 | 8 | 12 | 0.9 | 0.9 | 5
FC(F)(F)c1nnc(-c2ccccc2)nc1Oc1ccc(Cl)cc1Cl | 61* | 33 | 0.4 | 0.7 | 5
COCCNC(=O)c1ccccc1NC(=O)c1ccc(Cl)c(S(=O)(=O)Nc2ccc(C)cc2C)c1 | 18 | 81* | 0.8 | 0.2 | 11
Nc1ccc(C(O)(C(F)(F)F)C(F)(F)F)cc1 | -4 | 7 | 1 | 0.9 | 3
CCOC(=O)c1cnc(NCc2ccccc2)nc1C | 51* | 62* | 0.5 | 0.4 | 9
CCS(=O)(=O)N1CCC(C(=O)NCc2cc(OC)ccc2OC)CC1 | 13 | -78 | 0.9 | 1.8 | 10
